This is an account of results in ChEMBL document CHEMBL4513216, “Probing the Open Global Health Chemical Diversity Library for Multistage-Active Starting Points for Next-Generation Antimalarials” (ACS Infect Dis, 2020).

Screen size: about 69,000 compounds; about 8,600 (12%) showed an effect of 50% or more. For the sample, strong results were picked, then their nearest neighbours and some compounds at random.

For the assay, the system named is Plasmodium berghei. The assay can be described thus: Screen against P. berghei liver stage (PbLuc), transformed with Luciferase, at 10uM. The note with it: tested at 10 uM. It counts as functional, HepG2.
For `CC(C)Nc1ncnc2c1CCN(C(=O)Cc1ccccn1)CC2`, the INHIBITION was 8.69%. For `CC(C)NC(=O)N1CC[C@H]2[C@H]1CCN2c1ncccn1` the value was -44.2%. With `O=C([C@@H]1C[C@@H]2CCN(c3cccc(F)c3)C[C@H]2O1)N1CCCC1`, the INHIBITION was determined as 42.1%. With `CCNC(=O)[C@@H]1C[C@@H](NC(=O)c2ccc(C#N)cc2)CN1CCCSC`, the INHIBITION is -14.3%. Turning to `Cc1cccc(CN2CC[C@@H]3[C@@H](CO[C@H]3CNc3ncccn3)C2)n1`, the INHIBITION is given as 18.4%. In the case of `Cc1cncc(C2CCN(Cc3ccc(S(C)(=O)=O)cc3)CC2)n1`, the INHIBITION was found to be 25.3%. With `Cc1ccc2c(n1)N(Cc1cccnc1)CCN(C(=O)C1CC1)C2`, the INHIBITION was 31.1%. Then `CCn1cnnc1CNC(=O)N1CCN(Cc2ccco2)CC1`, with -2.19%; and `O=C(c1ccncc1)N1C[C@@H](OCc2cccnc2)[C@H]2OCCC[C@H]21`, with 10.6%. Take `CCN1CCN(Cc2nc(C)no2)CC1`: the INHIBITION is on record as 0.818%.

With `Cc1nnc(NCc2ccccc2S(=O)(=O)N(C)C)c(C#N)c1C`, the INHIBITION is reported as 15.92%.

On to `COc1cccc(CNc2cc(CO)ccc2Cl)c1`, for which the INHIBITION came out at 42.6%. Turning to `O=C(CCCOc1ccccc1)N1CCCC(n2cncn2)C1` (stereo unspecified), the INHIBITION is on record as 14.133%. Then `Cc1ccc(CN2CCC(O)(Cn3ccc4ncccc43)CC2)o1`, with 28%; and `Cc1nc(CCN)cc(N2CCOc3ccc(Cl)cc3C2)n1`, with -43.5%.

As for `NC(=O)C1CCCN(c2ccc(CNC(=O)c3csnn3)cc2)C1` (stereo unspecified), the INHIBITION worked out at 44.1%. Then `COCc1cncc2c1CCN(Cc1ccccn1)C2`, with -13.2%. In the case of `NC(=O)c1ccc(C2CN(Cc3ccc(F)cc3)CCO2)nc1` (stereo unspecified), the INHIBITION amounted to 31.3%. For `Cn1c(C(=O)N(CC(N)=O)C2CCCC2)cc(Cl)c1Cl` the value was -25.6%; for `CCOc1cncc(N2CCOCC2)n1`, 35.4%; for `Clc1ccccc1C1(c2ccnc(CC3CC3)n2)CCNCC1`, 43.5%.

Turning to `Cc1cc(=O)n(CCNS(=O)(=O)c2ccc(F)c(Cl)c2)cn1`, the INHIBITION is recorded as 29.7%. Consider `CCc1ccc(CN2CCN(c3ccc(Cl)nn3)CC2)nc1`, for which the INHIBITION turned out to be -7.94%. In the case of `N#Cc1cc(C(F)(F)F)ccc1NCC1CCS(=O)(=O)CC1`, the INHIBITION is given as 56.4%. `O=C1Nc2ccccc2CN(CC2CCCC2)C12CCNC2` (stereo unspecified): the INHIBITION is -44.5%. As for `Cc1ncsc1C(=O)OCC1CCN(c2ccccc2)C1` (stereo unspecified), the INHIBITION was found to be 89.4%. Then `CN1CCN([C@@H]2CCN(CC3CCOC3)[C@H]2Cc2cnn(C)c2)CC1` (stereo partly specified), with -10.5%; and `CC(=O)N1CCCC2(CCC(=O)N2Cc2cccnc2)C1` (stereo unspecified), with 6.27%; and `Cc1cc(CN2CCC3(CC2)COC(COCC2CC2)C3)no1` (stereo unspecified), with 22.2%. For the compound `COCC1c2nnn(CC3CC3)c2CCN1C(=O)c1cccn1C` (stereo unspecified), the INHIBITION is reported as -56.2%. Take `Fc1cc(CNCCn2cccn2)ccc1-n1cncn1`: the INHIBITION is listed as 50.8%. Consider `CC(C)N1CCO[C@H]2CN(C(=O)Cc3ccsc3)C[C@H]21`, for which the INHIBITION is listed as 7.24%. Then `CN(Cc1ccccc1)c1ncccc1CNC1CCSCC1`, with 51.8%; and `CN1CCCCc2c1nc1c(c2N)CCC1`, with 8.46%. For `CO[C@@H]1CC[C@H]2[C@H]1OCCN2C(=O)COc1ccc(C)cc1` the value was 47.5%; for `O=C(NCc1cccs1)[C@@H]1CC[C@@H]2[C@@H](CCN2c2ncccn2)O1`, 3.25%. As to `O=C(NCc1ccccc1F)Nc1ccn(CCN2CCOCC2)n1`, the INHIBITION is listed as 50.1%. In the case of `CC(=O)NCC(=O)N1Cc2cnc(CC(C)C)nc2C1`, the INHIBITION was 60.3%. With `Cc1cc(F)cc(S(=O)(=O)Nc2noc(C)n2)c1`, the INHIBITION is reported as 31.5%. Then `COc1cc(CNCc2c(C)nn(C)c2N(C)C)ccc1C`, with 30.8%; and `CC(=O)N1CCC2(CCN(C(=O)c3cccc(C(F)(F)F)c3)CC2)C1`, with 63.7%; and `COCCC1(C(=O)O)CCCN(C(=O)c2cc(C)oc2C)C1` (stereo unspecified), with 69.9%. For `Cc1sc2nc(CCN)nc(N3CCC(N4CCCC4)CC3)c2c1C` the value was 39.6%; for `COc1cccc(C(CO)NC(=O)Cc2cccc(C)c2)c1` (stereo unspecified), 53.4%.

As to `Cc1c[nH]c(CN(C)C(=O)[C@@]23CNC[C@@H]2CN(c2ncccn2)C3)n1`, the INHIBITION worked out at 30%.

With `CN(C)CC1CSCCCN1C(=O)c1cccc(C(F)(F)F)c1` (stereo unspecified), the INHIBITION is reported as 4.35%. For `Cc1ccc(C(CNC(=O)c2c(C)noc2C(C)C)N(C)C)cc1` (stereo unspecified) the value was 7.12%; for `CCC(c1ccccc1)N1CCN(C(=O)c2cc(C(N)=O)c[nH]2)CC1` (stereo unspecified), -23.1%; for `COc1ccc(CCC(=O)N(C(C)C)C2CCOCC2)cc1`, -42.1%. Regarding `O=S(=O)(CCO)CCc1ccccc1Cl`, the INHIBITION is on record as 25.2%. For `Cc1nc(SCC(=O)Nc2ccc(C(N)=O)cc2)c(C#N)c(C)c1C` the value was 48.7%; for `Cc1ccc(CCC(=O)N2CCOCC2)cc1Cl`, -18%. Then `CN(C)CCN1CCN(Cc2cccs2)Cc2cccnc21`, with 7.53%; and `O=C1CC(c2ccc3c(c2)OCO3)c2cnn(C3CCCC3)c2N1` (stereo unspecified), with 87.9%. Then `O=C(Nc1ccccc1)c1cc2n(n1)CCCN(C(=O)N1CCCC1)C2`, with 35%.

As for `Cc1csc2ncc(-c3ccnc(N4CCCN(C)CC4)n3)c(=O)n12`, the INHIBITION was 26.3%. Turning to `CCc1csc(C2CCCN(C(=O)c3cnc[nH]3)C2)n1` (stereo unspecified), the INHIBITION came out at 10%.

Turning to `COc1ccccc1OCc1cc(C(=O)N2CC(O)C2)n[nH]1`, the INHIBITION amounted to -34.5%. In the case of `Cc1cccc(C)c1Nc1noc2c1CN(C(=O)c1ccn(C)n1)CC2`, the INHIBITION is given as 30.35%. Then `CN1CCC(CN2CCC3(CCCN(Cc4ccoc4)C3)C2=O)CC1` (stereo unspecified), with 1.34%; and `CC(Cc1ccc(C(F)(F)F)cc1)C(=O)N1CCCS1(=O)=O` (stereo unspecified), with -33.4%. Turning to `Cc1ccc(C(=O)N2CCCC(c3[nH]ncc3S(C)(=O)=O)C2)s1` (stereo unspecified), the INHIBITION came to 33.7%.

As for `C[C@@H]1CN2C[C@H](O)CC2CN1Cc1ccc2nccnc2c1` (stereo partly specified), the INHIBITION is recorded as 28.5%. In the case of `CC(C)CCN1CCc2[nH]nc(C(=O)N3CC=CC3)c2C1`, the INHIBITION stood at 50.3%. Then `Cn1cc(NC(=O)CNC(=O)N2CCN(c3ccccc3)CC2)cn1`, with 21.5%; and `COc1ccc2nnc(CCCC(=O)NCCc3ccccn3)n2n1`, with 51.9%. Then `O=C(NCc1ccoc1)NC1CCCN(c2ncccn2)C1` (stereo unspecified), with -22.1%. On to `CNC(=O)CN1C(=O)CCC12CCCN(Cc1cccc(F)c1)C2` (stereo unspecified), for which the INHIBITION is 32.1%. For `COc1ccc(-n2cnnc2CC2CCNCC2)cc1`, the INHIBITION worked out at 65.7%.

Take `CNC(=O)c1ccc(OC)c(NCc2ncc(-c3cccs3)o2)c1`: the INHIBITION turned out to be 61.1%. Turning to `Cc1cc(C)n(CC(=O)N2CCCCC2CCN2CCCC2=O)c(=O)n1` (stereo unspecified), the INHIBITION is recorded as 44.2%.
